Screens as filed in PubChem.
Only some compounds are listed: those with a hit (about 2.2% of all), similar ones and a draw of the others.
CHRM1 agonist – agonists of human M1 muscarinic receptor; activation, % at 3 µM; CHO-K1 hM1, Fluo-8 calcium fluorescence, agonist mode; 0% DMSO, 100% acetylcholine EC100; hit rate 0.33% among 360,000;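 active means activation above the run's mean compound activation plus 3 SD, cut at about 16% in these data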;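 further: peak over basal fluorescence ratio within a 140 s kinetic read after compound addition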
CHRM4 PAM – CHRM4 positive allosteric modulation. P08173. CHO-K1 hM4/Gqi5, Fluo-8 calcium fluorescence, ACh EC20; 0% = ACh EC20, 100% = maximal ACh. activation, % at 3 µM. hit rate 0.4% among 360,000;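 active means activation above its plate's cutoff, the mean activation of sample wells plus 3 SD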
Target sequence (P08173 whole entry, looked up): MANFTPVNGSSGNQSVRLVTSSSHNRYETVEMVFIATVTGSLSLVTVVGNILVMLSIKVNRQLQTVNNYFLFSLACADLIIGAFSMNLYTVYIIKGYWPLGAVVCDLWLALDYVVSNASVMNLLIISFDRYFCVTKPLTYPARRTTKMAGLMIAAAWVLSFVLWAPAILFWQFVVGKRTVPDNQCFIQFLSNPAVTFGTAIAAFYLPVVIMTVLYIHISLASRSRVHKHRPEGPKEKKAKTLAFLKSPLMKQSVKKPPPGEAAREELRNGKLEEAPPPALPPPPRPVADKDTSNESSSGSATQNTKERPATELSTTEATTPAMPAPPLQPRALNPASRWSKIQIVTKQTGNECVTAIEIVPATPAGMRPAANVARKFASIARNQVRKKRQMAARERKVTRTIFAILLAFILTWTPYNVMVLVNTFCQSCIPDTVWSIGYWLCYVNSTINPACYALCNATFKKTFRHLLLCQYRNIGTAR
M1 PAM – human CHRM1 positive allosteric modulation | P11229 | CHO-K1 hM1, Fluo-8 calcium fluorescence, ACh EC20; 0% = ACh EC20, 100% = maximal ACh | activation, % at 3 µM | hit rate 0.088% among 360,000 | AID 588819; in the data active means activation above about 19%, passing the limit was not always enough
CHRM4 agonist – CHRM4 agonism in calcium assay; CHO-K1 hM4/Gqi5, Fluo-8 calcium fluorescence; vehicle 0%, full acetylcholine response 100%; activation, % at 3 µM; hit rate 0.14% among 360,000; AID 624127;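 active means activation above the run mean over all test wells plus 3 SD, cut at about 32% in these data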;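 further: peak over basal fluorescence ratio per well then scaled between controls; 0% = DMSO wells and 100% = acetylcholine at EC100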
M1 antag – human CHRM1 antagonism | hit rate 1.3% among 360,000 | P11229 | AID 588852 | CHO-K1 hM1, Fluo-8 calcium fluorescence, ACh EC80 antagonist | inhibition, % at 3 µM;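 active means percent inhibition above its own plate's cutoff, namely the mean of that plate's compound wells plus 3 SD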;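 further: peak over basal fluorescence ratio during 140 s after agonist addition; 0% = ACh EC80 plus DMSO and 100% = DMSO alone without agonist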
M4 antag – blocks acetylcholine activation of human M4 receptor | P08173 | CHO-hM4 cells, ACh EC80, Fluo-8 calcium fluorescence | inhibition, % at 3 µM | hit rate 0.73% among 360,000 | AID 624125;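 active means inhibition above its plate's cutoff, the mean inhibition of sample wells plus 3 SD, cut at about 27% in these data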;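 further: 0% = acetylcholine EC80 with DMSO and 100% = DMSO without agonist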
The depositor's hits bear a star.

SMILES	CHRM1 agonist	CHRM4 PAM	M1 PAM	CHRM4 agonist	M1 antag	M4 antag
CC(=O)N(C)[C@H]1C[C@@H](c2ccccc2)N(C(C)=O)C[C@H]1CO	-2	3	13	1	-7	-4
Cc1c(Cl)ccc2c1NC(=O)C21NC(CCC(N)=O)[C@H]2C(=O)N(c3ccc(Cl)cc3)C(=O)[C@H]21 (some centres not stated)	-1	6	8	0	-11	0
CS(=O)(=O)c1nc([N+](=O)[O-])nn1CCCc1ccccc1	-4	-9	7	1	-9	-4
S=C(Nc1cc(Cl)cc(Cl)c1)NC1CCN(Cc2ccccc2)CC1	9	-13	-4	35*	24	20
Cc1ccc(CNCC(O)(c2ccccc2)c2ccccc2)cc1	-8	-12	-14	4	11	15
CN(C)c1ccc(/C=C2\SC(=S)N(Nc3ncc(C(F)(F)F)cc3Cl)C2=O)cc1	37*	-20	-18	20	61*	35*
CCN1C(=C(C#N)C#N)C=Cc2cc(C)ccc21	-9	1	-9	1	9	5
Cc1cc(C(=O)NC2CCCc3c2cnn3-c2ccc(C(C)(C)C)cc2)nn1C (configuration not stated)	2	-9	-7	12	33*	20
CCOC(=O)C1CCN(c2ncnc3c(C)csc23)CC1	6	-46	-23	22	40*	35*
O=c1c(S(=O)(=O)c2ccc(Cl)cc2)cn(Cc2cccc(F)c2)c2ccc(F)cc12	-8	2	7	1	-4	-4
Cc1ccc(-c2nc(CSCC(=O)NCCN3CCN(Cc4ccccc4)CC3)c(C)o2)cc1	-4	-12	-18	8	26*	10
O=C(/C=C/c1ccc(OC2CSC2)cc1)c1ccccc1	-4	-9	1	-1	-7	-5
CC(C)Oc1cccc(C(=O)C2CCCN(Cc3ccc(Oc4ncccn4)cc3)C2)c1 (configuration not stated)	-9	-20	-28	4	83*	3
COc1ccc(-n2nnnc2C(c2cccs2)N2CCN(C/C=C/c3ccccc3)CC2)cc1 (configuration not stated)	-7	-14	-25	0	55*	15
COc1ccc(-n2ncc3c(N4CCN(Cc5ccccc5)CC4)ncnc32)cc1	-4	-10	-14	11	23*	9
COc1ccc(S(=O)(=O)N2CCCC2CNC(=O)C(=O)NCCc2ccccc2)cc1 (configuration not stated)	-1	-9	-8	21	14	7
NC(c1ccccc1)c1csc(Nc2cc(Oc3ccccc3)ncn2)n1 (configuration not stated)	-6	-11	-30	4	60*	14
COc1ccc(C[C@@H]2OC3(C=CC(=O)C=C3)O[C@H]2Cc2ccc(OC)cc2)cc1	-4	-9	6	4	1	76*
Cc1nnc(NC(=O)CSc2nc3ccccc3o2)s1	2	32*	11	1	-6	6
Cc1cccc2c(=O)c(C(=O)NCCc3ccccc3)c[nH]c12	-2	-4	-13	3	30*	17
Cc1ccc(S(=O)(=O)Oc2ccccc2)cc1	-7	3	0	0	-10	-9
Cn1c(=O)n(C)c2cc([N+](=O)[O-])c(N3CCN(S(=O)(=O)c4ccc5ccccc5c4)CC3)cc21	0	8	5	2	-4	0
Clc1nnc(NN=C2CCCC2)c2ccccc12	-9	-7	-22	1	18	11
COc1ccc(C(CNC(=O)c2ccc(NS(=O)(=O)c3ccc(F)c(C)c3)cc2)N2CCCC2)cc1 (configuration not stated)	-8	-13	-29	2	73*	28*
CC(NC=C1C(=O)OC(C)(C)OC1=O)C(=O)O (configuration not stated)	-4	5	5	1	-7	-1
SMILES	CHRM1 agonist	CHRM4 PAM	M1 PAM	CHRM4 agonist	M1 antag	M4 antag
Cc1cc(S(=O)(=O)N2CCCC(N(C)CCc3ccccn3)C2)c(C)cc1Cl (configuration not stated)	-2	-8	-6	10	-2	-8
COc1ccc(CN2CCNC(=O)C2CC(=O)N(Cc2nccn2C)C(C)C)c(OC)c1 (configuration not stated)	-2	31*	6	1	-10	-1
Cc1ccccc1CSc1nc2c(c(=O)[nH]1)CCC2	-2	37*	14	-2	-9	-8
CCOc1ccc(NC(=O)[C@@H]2CCCN2C(=O)c2cccs2)cc1S(=O)(=O)N1CCCCC1	-3	1	7	4	-11	7
CN(C)C(=O)CSc1nc2ccccc2n1Cc1ccccc1	-11	-5	-13	0	10	0
O=C(COC(=O)c1ccc(O)cc1)Nc1ccc(S(=O)(=O)N2CCCC2)cc1	-8	-2	10	11	-3	-5
O=C(NCC1COc2ccccc2O1)C1CCCN(S(=O)(=O)c2cccc3cccnc23)C1 (configuration not stated)	1	-4	8	7	-1	-25
COC(=O)c1cc2c(ccn2-c2ccc(F)cc2)n1CC(C)C	3	17*	9	2	-8	-16
N#C/C(=C\c1ccc(N2CCOCC2)o1)C(=O)NC1CCCCC1	15	-6	-3	10	4	5
COc1ccc(NS(=O)(=O)c2cccc(NC(=O)c3ccc(Cl)nc3)c2)cc1	3	-12	-12	15	24	24
O=C(O)c1cccc(-c2ccc(/C=N/Nc3ccc([N+](=O)[O-])cc3)o2)c1	17*	-17	-9	12	27	27*
CCCn1c(C(=O)OC)cc2c1ccn2-c1ccc(F)cc1	2	7	11	-1	-1	-18
COc1ccccc1N1CCN(C(=O)c2onc(C)c2Cl)CC1	-3	1	4	2	-10	-2
CC(C)(C)C1CCC(CN2C(Nc3ccccc3)=NC[C@@H]2Cc2ccccc2)CC1 (some centres not stated)	-2	-14	-28	23	65*	50*
O=C(COc1ccccc1C(=O)O)Nc1nc2ccc([N+](=O)[O-])cc2s1	4	-18	-10	13	26*	-1
